# An excerpt weighted towards active compounds, which were near 19% of everything screened.
# TDP1 inh: qHTS Assay for Inhibitors of Tyrosyl-DNA Phosphodiesterase (TDP1); 350,000 tested, 0.28% active; Tyrosyl-DNA phosphodiesterase 1 (Homo sapiens), Q9NUW8; recombinant TDP1, AlphaScreen DNA substrate cleavage; Potency, µM (series often up to 130 µM), for the others: at the highest dose activity change, negative = inhibition, usual class: inhibitors; also: potency is read from the fitted curve at half-maximal effect; nearly all actives have a fitted effect of over 40% in size
# Target sequence (Q9NUW8 whole entry, looked up): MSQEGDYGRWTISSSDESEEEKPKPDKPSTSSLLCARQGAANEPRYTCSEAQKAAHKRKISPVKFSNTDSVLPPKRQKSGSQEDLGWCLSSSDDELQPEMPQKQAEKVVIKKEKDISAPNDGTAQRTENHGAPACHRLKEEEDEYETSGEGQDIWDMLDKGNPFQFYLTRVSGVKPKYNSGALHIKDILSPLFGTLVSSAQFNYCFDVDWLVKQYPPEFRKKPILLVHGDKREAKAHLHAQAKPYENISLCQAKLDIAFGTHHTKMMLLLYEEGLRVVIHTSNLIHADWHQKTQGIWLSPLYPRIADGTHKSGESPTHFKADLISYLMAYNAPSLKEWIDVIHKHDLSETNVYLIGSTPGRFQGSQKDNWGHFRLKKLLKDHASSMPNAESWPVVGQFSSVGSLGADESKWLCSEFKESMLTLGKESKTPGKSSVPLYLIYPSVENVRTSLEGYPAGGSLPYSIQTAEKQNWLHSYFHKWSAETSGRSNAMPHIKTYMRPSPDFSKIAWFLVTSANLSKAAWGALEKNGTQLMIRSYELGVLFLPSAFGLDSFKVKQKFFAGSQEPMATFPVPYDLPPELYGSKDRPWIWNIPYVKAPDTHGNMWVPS
#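 Enzyme-compound mixtures sat 15 min at room temperature, followed by a 5 min reaction with 15 nM final substrate and 10 min with AlphaScreen beads. Recombinant human Tdp1 was used at 1 nM final.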
# Giardia killer: Small Molecules that selectively kill Giardia lamblia: qHTS; Giardia lamblia trophozoite viability; activity change, % at 7.66 µM, hits read low; 340,000 tested, 0.15% active; AID 540267, 2011; in the data active = activity change below about -80%; inconclusive = between about -30% and that limit;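 also: parasites exposed to compound for two days anaerobically before the ATP read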
#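 Giardia trophozoites, 100 cells per well, were exposed to compounds for 48 hrs at 37 deg C under anaerobic conditions; viability was then read as ATP content by bioluminescence after 15-30 min at room temperature.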
# IL1B secr inh: qHTS for Inhibitors of Inflammasome Signaling: IL-1-beta AlphaLISA Primary Screen. THP-1 LPS/ATP IL-1B secretion, AlphaLISA, 16 h; hits give low values. activity change, % at 57.5 µM. 360,000 tested, 4.7% active; in the data active = activity change below about -50%; inconclusive = mostly about -30% to -49%
#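 Secreted IL-1B measured by AlphaLISA bead assay after 16 h compound exposure of THP-1 cells; compounds (final up to 57.5 uM) added 1 h before LPS (250 ng/mL) and ATP (1.25 mM) stimulation; lower signal means less secretion.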
# ELG1 repair inh: qHTS screen for small molecules that inhibit ELG1-dependent DNA repair in human embryonic kidney (HEK293T) cells expressing luciferase-tagged ELG1; HEK293T ELG1-luciferase reporter, luminescence, 16 h; DNA damage induced by 5-fluorouridine; Potency, µM (series often up to 46.1 µM), for the others: at the highest dose activity change, negative = inhibition, most hits filed as inhibitors; 330,000 tested, 2.3% active; AID 504467, 2011; also: potency is read from the fitted curve at half-maximal effect; nearly all actives have a fitted effect of over 55% in size
#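 In this reporter screen, reduction of luminescence relative to DMSO vehicle indicated activity. Compounds and 5-fluorouridine were added together to 2,000 cells per well, incubated for 16 hr at 37 °C, then developed with ONE-Glo.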
# DT40 TDP1 no CPT: qHTS for Inhibitors of human tyrosyl-DNA phosphodiesterase 1 (TDP1): qHTS in cells in absence of CPT; 420,000 tested, 15% active; DT40 Tdp1-/- hTDP1 cells, no CPT, ATP luminescence, 48 h; Potency, µM (highest dose often 46.2 µM), inactives show at the top dose activity change, negative = growth inhibition, most hits filed as inhibitors; AID 686978, 2013; also: potency is read from the fitted curve at half-maximal effect; nearly all actives have a fitted effect of over 55% in size
#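 Chicken DT40 Tdp1-/- cells complemented with human TDP1, screened without camptothecin (DMSO vehicle only), 400 cells/well. Compounds pin-transferred, cells incubated at 37 °C for at least 48 hr. Growth read as ATP-dependent luminescence (CellTiter-Glo, 30 min at RT).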
# TDP1 cell CPT: qHTS for Inhibitors of human tyrosyl-DNA phosphodiesterase 1 (TDP1): qHTS in cells in presence of CPT; chicken DT40 Tdp1-/-;hTDP1 cells + 20 nM CPT, ATP luminescence, 48 h; Potency, µM (highest dose often 46.2 µM), for inactives: top-dose activity change, negative = growth inhibition, usual class: inhibitors; 420,000 tested, 12% active; also: potency is read from the fitted curve at half-maximal effect; nearly all actives have a fitted effect of over 55% in size
#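 Cell growth measured by CellTiter-Glo luminescence after a minimum 48 h, 37 C compound exposure with 20 nM CPT in Tdp1-knockout DT40 cells stably expressing hTDP1, seeded 400/well; qHTS titration format.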
# Numbers without * were called inactive; ? = inconclusive; . = no result given; [ ] = dose if it differs, or a comment. Unless noted, calls follow the shape of the dose curve; as a rule, active = well fitted curve in the direction sought with a large enough effect; inconclusive = small, poorly fitted or top-dose-only effect, or another doubt; inactive = no such curve, though single readings can be large; an effect the other way counts as inactive or inconclusive. % is scaled to controls: 0 for no effect and ±100 for the full control effect.
SMILES,TDP1 inh,Giardia killer,IL1B secr inh,ELG1 repair inh,DT40 TDP1 no CPT,TDP1 cell CPT
Cc1ccccc1CNC(=O)Cn1ccc2cc(S(=O)(=O)N3CCCCC3)ccc21,3%,.,.,.,?,?
O=C(Nc1ccccc1F)C1CCN(S(=O)(=O)c2cccnc2)CC1,0%,12,18,9%,3%,-11%
Cc1cc(-c2ccc(S(=O)(=O)N3CCN(c4ccc(Cl)cc4)CC3)s2)on1,0%,.,.,.,-9%,?
Cc1ccc(Cl)cc1N1CCN(C(=O)CCC(=O)Nc2ccc3nc(N4CCC(C)CC4)cc(C)c3c2)CC1,0%,.,.,.,13µM*,23µM*
O=C(c1ccc(S(=O)(=O)N2CCCCC2)cc1)N1CCN(CCN2C(=O)c3cccc4cccc(c34)C2=O)CC1,8%,-5,-3,3.3µM*,12µM*,13µM*
COc1ccc(Cl)cc1NC(=O)CCCC(=O)c1ccccc1,.,1,?,-1%,?,21µM*
OCC1(Cc2ccc(Cl)cc2)CCN(Cc2ccc(Oc3ncccn3)cc2)CC1,1%,-16,-90*,-1%,-19%,-25%
CCCCCNC(=O)CCCCCn1c(=O)[nH]c2ccsc2c1=O,9%,.,.,.,-4%,4%
Cc1nc(C)c(-c2ccc(SCC(=O)Nc3cccc(C)c3C)nn2)s1,0%,.,.,.,21µM*,16µM*
COc1ccc(S(=O)(=O)N2CCCCCC2)cc1C(=O)N(C)Cc1ccc(F)cc1,.,-11,-26,-4%,?,?
COc1ccc(C(=O)NCC(=O)OCc2cccc(Br)c2)cc1,3%,6,19,-1%,-4%,1%
CC(C)C[C@H](NC(=O)[C@H](CC(C)C)NC(=O)[C@@H](Cc1c[nH]c2ccccc12)NC(=O)[C@H](Cc1ccccc1)NC(=O)[C@@H](Cc1c[nH]c2ccccc12)NC(=O)[C@H](CCC(N)=O)NC(=O)[C@H](CCC(N)=O)NC(=O)[C@@H]1CCCN1C(=O)[C@H](CCCCN)NC(=O)[C@@H]1CCCN1C(=O)[C@@H](CCCNC(=N)N)NC(=O)[C@@H]1CCCN1C(=O)CNC(=O)[C@H](CC(C)C)NC(=O)[C@H](CC(C)C)NC(=O)[C@H](Cc1ccc(O)cc1)NC(=O)CNC(=O)[C@H](C)NC(=O)[C@H](CO)NC(=O)[C@H](CC(N)=O)NC(=O)[C@H](CC(C)C)NC(=O)[C@@H](NC(=O)[C@H](Cc1c[nH]c2ccccc12)NC(=O)CN)[C@@H](C)O)C(N)=O,11%,.,.,.,.,.
O=C(NCCCN1CCCCC1)c1sc2ncccc2c1-n1cccc1,1%,.,.,.,-13%,-19%
Cc1nc2ccccc2c(=O)n1NC(=O)c1ccccc1[N+](=O)[O-],5%,-4,65,?,10%,20%
CC1(C)CC(=O)C=C(NC2=CC3OC(c4ccccc4)OCC3OC2=O)C1 (stereo not given),0%,-3,-25,13µM*,6.5µM*,5.8µM*
Cc1cc(N2CCN(C)CC2)nc2ccc(NC(=O)CCC(=O)N3CCN(c4ccc([N+](=O)[O-])cc4)CC3)cc12,1%,33,-22,?,18µM*,26µM*
Cc1ccc(Cl)cc1NC(=O)C1CCN(c2nnc(C)c3c(C)n(-c4ccccc4)nc23)CC1,3%,.,.,.,10µM*,8.2µM*
Oc1cccc(C2c3[nH]c4ccccc4c3CCN2Cc2ccc3c(c2)CCO3)c1 (stereo not given),11%,-13,-93*,?,21µM*,?
Cc1ccc(OCCn2cnc3cc([N+](=O)[O-])ccc3c2=O)cc1,4%,9,16,21µM*,?,?
CCOc1ccc(NC(=O)c2cnn(-c3ccc(C)c(Cl)c3)c2C2CCNCC2)cc1,-1%,.,.,.,?,23µM*
Cc1cc(Cl)ccc1NC(=O)CN1CCC(C(O)(c2ccccc2)c2ccccc2)CC1,5%,15,-61*,-18%,?,?
CC(=O)NC(C)c1cc(F)c2cccnc2c1O (stereo not given),-1%,7,.,-6%,.,.
S=c1[nH]nc(COc2ccccc2)n1/N=C/C(Cl)=C/c1ccccc1,13%,8,-91*,-23%,16µM*,23µM*
O=C(NCC1Cc2cc(-c3cncnc3)cc(Cl)c2O1)c1cccc(Cn2cccn2)c1 (stereo not given),.,.,.,.,-25%,3%[9.04 µM]
Cc1ccccc1CN1C[C@H]2CON(C)[C@H]2C[C@H]1c1cccc(Br)c1,.,.,-18,.,-29%,0%
SMILES,TDP1 inh,Giardia killer,IL1B secr inh,ELG1 repair inh,DT40 TDP1 no CPT,TDP1 cell CPT
COc1nc(C)cc(C)c1S(=O)(=O)c1ccccc1,.,-13,12,-4%,-2%,0%
COC(=O)[C@H]1O[C@@H](c2cc(OC)c(C)c(OC)c2OCc2ccccc2)[C@H](C)[C@@H]2O[C@]12C,6%,.,.,.,.,.
CCCCCn1nc(C(=O)N2CCc3ccccc32)c2ccccc2c1=O,-3%,-4,8,11µM*,?,?
Cc1ccc(NC(=O)C(=O)NCCCN2CCCC2=O)cc1,.,-6,-1,?,2%,?
Cc1ccccc1CN1C2=NCCCN2c2ccccc21,4%,16,-16,?,18µM*,18µM*
CCn1cnc2cc(NCc3ccc(N(C)C)cc3)ccc21,11%,-17,?,?,18µM*,15µM*
COc1ccc(NC(=O)c2sc3nc(N4CCOCC4)c4c(c3c2N)CCCC4)cc1,.,.,-4,.,-21%,5%
